Our source for the Potency and activity change, negative = inhibition values is PubChem BioAssay AID504834 (National Center for Advancing Translational Sciences (NCATS), 2011).

Out of some 320,000 compounds screened, about 22,000 (6.9%) were called active. Entries that show only a call come without a potency. About 27% were inconclusive and are not listed. Calls follow the shape of the dose curve; as a rule, active = well fitted inhibition curve with a large enough effect; inconclusive = small, poorly fitted or top-dose-only effect, or another doubt; inactive = no such curve, though single readings can be large or run the other way. Only a selection was taken, and actives are over-represented in it overall.
Potency is read from the fitted curve at half-maximal effect.

A short description of this assay: Primary qHTS for delayed death inhibitors of the malarial parasite plastid, 96 hour incubation. To be noted: P. falciparum luciferase reporter growth; series mostly up to 28.7 µM. The essentials:
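Infected RBCs, 2% Hct / 0.05% parasitemia final; luciferase-reporter P. falciparum; cpd 96 h, 37 C, 5% CO2; luciferase detection reagent; luminescence.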
Consider `O=[N+]([O-])c1cccc(Nc2c3ccccc3nc3ccccc23)c1`, for which the Potency result is “inactive”.
Same read-out and setting: as for `O=C(NCc1cccnc1)c1cn(-c2ccccc2)nc1-c1cccs1`, the entry is “inactive”; as for `C=CCN1C(=O)C2(OCCCO2)c2cccc(Cl)c21`, “inactive”.
With `Cc1cc([N+](=O)[O-])ccc1NC(=O)c1ccc(NC(=O)C(C)C)cc1`, the activity change, negative = inhibition is 18% [at 5.75 µM] (inactive).
Turning to `CSc1nnc2ccc(-c3ccc(C)cc3)nn12`, the Potency entry was “inactive”.
As to `Cc1ccc(NC(=O)CSc2nnc(CNC(=O)c3ccccc3F)o2)cc1`, the Potency entry is “inactive”.
`CCC(=O)N(C)C(c1ccccc1Cl)c1nnnn1-c1c(C)cccc1C` (stereo unspecified): the Potency is 9.28 µM (active).
As for `Oc1cc2c(cc1CN1CCN(c3ccccc3)CC1)OCO2`, the Potency entry is “inactive”.
Still for that read-out and setting: as for `O=C(/C=C/c1ccc2c(c1)OCO2)NCc1ccc(F)cc1`, the entry is “inactive”; as for `Cc1cccc(N2C(=O)C3C(c4ccccc4)OC4(C(=O)c5ccccc5C4=O)C3C2=O)c1` (stereo unspecified), “inactive”.
Same read-out and setting: the same measure for `CCC(=O)c1ccc(OCC(=O)OCC(=O)NC2CCCCCC2)cc1`: “inactive”; for `O=C(OCC(=O)c1cccs1)c1ccc([N+](=O)[O-])o1`: “inactive”; for `NS(=O)(=O)c1ccc(CCNS(=O)(=O)c2cccc3cccnc23)cc1`: 1.17 µM (active).
Still for that read-out and setting: as for `CCc1sc(C(=O)N2CCN(CC(=O)Nc3cccc(F)c3)CC2)cc1C`, the entry is “inactive”.
Take `CCOC(=O)c1cc2ccccc2n1CC(=O)c1ccccc1`: the Potency result is “inactive”.
On the same count and under the same terms, the same measure for `NC(=O)COC(=O)/C=C/c1ccc2ccccc2n1`: “inactive”; for `CCOC(=O)N1CCN(Cc2nc3ccc([N+](=O)[O-])cc3c(=O)n2-c2cccc(OC)c2)CC1`: 2.33 µM (active); for `Cc1ccc(OCC(=O)Nc2ccccc2C(=O)NC2CC2)cc1`: “inactive”.
Turning to `Cc1nc(COc2cccc(Cl)c2)sc1C(=O)/C=C/N(C)C`, the Potency entry is “inactive”.
Still for that read-out and setting: the same measure for `CC(C)(CNC(=O)Cc1ccc(Cl)cc1Cl)N1CCOCC1`: “inactive”; for `CCC(C)Sc1nc(C)nc2c1c(=O)n(C)c(=O)n2C` (stereo unspecified): 10.4 µM (active).
Turning to `COc1cccc(-c2nn(C)c3sc(C(=O)N4CCN(c5ccccc5)CC4)cc23)c1`, the Potency result is “inactive”.
The same measure, in the same setting: the same measure for `CCOC(=O)c1cnc(COc2ccccc2Cl)[nH]c1=O`: “inactive”; for `O=C(NN1C(=O)C2C3C=CC(O3)C2C1=O)c1ccncc1` (stereo unspecified): “inactive”; for `O=C(Nc1cccc(C(F)(F)F)c1)c1cc(Br)cc(Br)c1O`: 15.1 µM (active).
Consider `COC(=O)c1ccc(NS(=O)(=O)c2cc3c4c(c2)C(C)C(=O)N4CCC3)cc1` (stereo unspecified), for which the Potency entry is “inactive”.
Still for that read-out and setting: the same measure for `Cn1ccc(NC(=O)Nc2ccc(Cl)cc2)n1`: “inactive”.
As for `Cc1ccc(C2C3=C(Nc4[nH]n(-c5ccccc5)c(=O)c42)c2ccccc2C3=O)cc1` (stereo unspecified), the Potency was 11.7 µM (active).
Take `O=C(O)c1ccccc1C(=O)NC1=NN(c2ccccc2)CC1`: the Potency result was “inactive”.
Consider `C=CCOc1ccc(/C=C2/C(=O)ON=C2C)cc1OCC`, for which the Potency entry is “inactive”.
Consider `CCNS(=O)(=O)c1ccc(NC(=O)Nc2cccc(C(F)(F)F)c2)cc1`, for which the Potency entry was “inactive”.
The same measure, in the same setting: as for `CSC1=NCCN1C(=O)Cc1cccc2ccccc12`, the entry is “inactive”; as for `S=C(NCCC1=CCCCC1)Nc1ccccc1`, 0.586 µM (active).
With `O=C(Nc1ccc(S(=O)(=O)N2CCCC2)cc1Cl)C1=COCCO1`, the Potency result is “inactive”.
Same read-out and setting: as for `CC1CC(C)CN(C(=O)C2CC(=O)N(c3ccc(F)cc3)C2)C1` (stereo unspecified), the entry is “inactive”.
Same read-out and setting: the same measure for `O=C1CCN(CCc2ccccc2)CCN1CCOc1ccccc1`: “inactive”; for `Cc1cc(C(C)(C)C)cc(S(=O)(=O)Nc2ccc(C(=O)O)cc2)c1C`: “inactive”.
With `COc1ccc(-c2c(C#Cc3ccccc3)c3ccccc3n2C)cc1`, the Potency was 6.57 µM (active).
As to `COc1ccc(CC(=O)N/N=C/c2cc([N+](=O)[O-])cc(Br)c2O)cc1`, the Potency result was “inactive”.
Consider `Cc1ccc(C(=O)N2CC(=O)Nc3ccccc32)o1`, for which the Potency result is “inactive”.
As to `O=C(NCc1ccccc1Cl)C1CCN(S(=O)(=O)c2cccc3nonc23)CC1`, the Potency entry was “inactive”.
On the same count and under the same terms, as for `CN(C)[C@@H]1C(=O)C(C(N)=O)=C(O)[C@@]2(O)C(=O)C3=C(O)c4c(O)ccc(Cl)c4[C@@H](O)[C@H]3C[C@@H]12`, the figure is 0.37 µM (active); as for `CCN(CC(=O)Nc1cc(Cl)ccc1C)C(=O)Cn1c(=O)cnc2ccccc21`, “inactive”; as for `Cc1ccc(-c2ccc(=O)n(Cc3ccc(F)cc3Cl)n2)cc1`, “inactive”.
As for `Cc1ccc(C(=O)O/N=C(\N)c2ccccn2)cc1Cl`, the Potency entry was “inactive”.
On the same count and under the same terms, as for `O=c1[nH]c(NCCO)nnc1Cc1ccc(Cl)cc1`, the entry is “inactive”.
Same read-out and setting: as for `COc1ccc(C(=O)NC2CCN(C(=S)NCCc3ccccc3)CC2)cc1`, the entry is “inactive”; as for `O=[N+]([O-])c1ccccc1/C=C/CN1CCCC(CO)C1` (stereo unspecified), “inactive”.
With `C=CCn1c(COc2ccccc2)nnc1SCC(=O)NCC(=O)OCC`, the Potency result is “inactive”.
In the case of `Cc1cccc(OCC(=O)NC2CC(C)(C)NC(C)(C)C2)c1`, the Potency result is “inactive”.
Regarding `CCOCCc1nn2c(=O)cc(CSCC(=O)Nc3cccc(C)c3C)nc2s1`, the Potency result was “inactive”.
`C=CCNC(=S)N/N=C/c1ccc(OCc2ccccc2)cc1`: the Potency entry was “inactive”.
On to `COc1cc(CN2CCC(n3nccc3NC(=O)CCCc3ccccc3)CC2)ccc1O`, for which the Potency entry was “inactive”.
On the same count and under the same terms, as for `COCCNC(=O)c1ccc(N2CCC3(CC2)OCCO3)c([N+](=O)[O-])c1`, the figure is 14.7 µM (active).
Still for that read-out and setting: as for `CCOC(=O)c1c(-c2ccccc2)oc2cc(Br)c(O)cc12`, the entry is “inactive”; as for `CCN(CC(=O)Nc1ccccc1C(F)(F)F)C(=O)CSCc1c(C)noc1C`, “inactive”; as for `COc1cc2c(cc1OC)C(C(=O)NCc1ccco1)C1c3ccccc3CCN1C2=O` (stereo unspecified), 3.29 µM (active).
The same measure, in the same setting: as for `CCCCn1c(N)c(N(CC(C)C)C(=O)C2CSC3(C)CCC(=O)N23)c(=O)[nH]c1=O` (stereo unspecified), the entry is “inactive”; as for `Cc1cccc(N2C(=O)c3ccc(C(=O)Nc4cccc(C(=O)O)c4)cc3C2=O)c1`, 13.1 µM (active).
`Cc1ccccc1CSCCNC(=O)c1ccc(Cl)c(S(=O)(=O)N2CCOCC2)c1`: the Potency was 13.1 µM (active).
The same measure, in the same setting: as for `COc1ccc(/C=C2\SC(=S)N(CCC(=O)Nc3ccccn3)C2=O)cc1OC`, the entry is “inactive”; as for `O=C(CNC(=O)OCc1ccccc1)NC1CCCCNC1=O` (stereo unspecified), “inactive”.
Consider `CN(Cc1ccccc1)C(=O)CSc1nc2ccccc2[nH]1`, for which the Potency result is “inactive”.
`COC(=O)C(C)n1cnc2c(nnn2-c2cccc(Cl)c2)c1=O` (stereo unspecified): the Potency entry was “inactive”.
The same measure, in the same setting: the same measure for `Cc1cc(NS(=O)(=O)c2ccc(NC(=O)c3cccnc3)cc2)nc(C)n1`: “inactive”; for `CC1CCN(c2nc3c(c(=O)[nH]c(=O)n3C)n2CCCc2ccccc2)CC1`: 10.4 µM (active).
